Assay results taken from PubChem BioAssay (NCATS).
A number with no mark means an inactive call. The call rests on the fitted dose curve; in most records, active means well fitted activation curve with a large enough effect; inconclusive means small, poorly fitted or top-dose-only effect; inactive means flat fitted curve, though single readings scatter.

These compounds were tested against Peroxisome proliferator-activated receptor alpha (Homo sapiens) (UniProt Q07869) (assay: qHTS assay for small molecule agonists of the peroxisome proliferator-activated receptor alpha (PPARalpha) signaling pathway (AID 651778; further: % of control where 0% means no effect)). Details: PathHunter PPARalpha complementation, chemiluminescence, 6 h; max response: hits give high values.
Peroxisome proliferator-activated receptor alpha (Homo sapiens), sequence (Q07869 whole entry, looked up): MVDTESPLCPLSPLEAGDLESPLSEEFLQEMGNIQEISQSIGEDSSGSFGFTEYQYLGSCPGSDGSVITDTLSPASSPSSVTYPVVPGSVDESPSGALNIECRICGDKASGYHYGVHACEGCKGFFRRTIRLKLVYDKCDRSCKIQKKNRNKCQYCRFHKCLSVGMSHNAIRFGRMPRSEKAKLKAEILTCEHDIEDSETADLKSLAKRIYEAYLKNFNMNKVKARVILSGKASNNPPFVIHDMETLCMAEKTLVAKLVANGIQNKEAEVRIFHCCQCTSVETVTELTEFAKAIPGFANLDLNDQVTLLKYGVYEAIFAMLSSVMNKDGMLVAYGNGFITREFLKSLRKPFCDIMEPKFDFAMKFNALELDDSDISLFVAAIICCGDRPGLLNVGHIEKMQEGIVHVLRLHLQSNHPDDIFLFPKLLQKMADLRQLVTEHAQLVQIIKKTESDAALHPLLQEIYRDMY
From the text: National Center for Advancing Translational Sciences [NCATS]
NIH Chemical Genomics Center [NCGC]
U.S. Environmental Protection Agency [EPA]
National Institutes of Environmental Health Sciences [NIEHS]
National Toxicology Program [NTP]
The Peroxisome proliferator-activated receptors (PPARs) are lipid-activated transcription factors of the nuclear receptor superfamily with three distinct subtypes (alpha, garmma and beta/delta). All these subtypes heterodimerize with retinoid X receptor and have different physiological functions. PPARalpha is highly expressed in tissues with high rates of mitochondrial fatty acid oxidation, such as liver, heart, muscle, kidney and cells of the arterial wall. PPARalpha is a major regulator of lipid metabolism and energy homeostasis.
A cell based assay was used to identify activators of PPARalpha. The assay detects binding of a ligand to PPARalpha leading to its activation, translocation and complementation thus forming a functional enzyme capable of hydrolyzing the substrate molecule and generating chemiluminescent signal.
2,000 cells in 6 uL/well were dispensed into white wall/solid bottom 1536-well plates using a Multidrop Combi (Thermo Scientific) dispenser. After incubation 37 C and 5% CO2 overnight, 23 nL compound or DMSO only were transferred by a pin tool. The plates were incubated for 6 hr at 37 C and 5% CO2. 3 ul PathHunter detection reagent (Discoverx) was then added to each well and following 60 min incubation at room temperature, chemiluminescence was quantified on a ViewLux CCD-based plate reader.
With N[C@@H]1[C@@H](O)[C@H](O)[C@@H](CO)O[C@H]1O the max response was -1.62%. C[C@]12CCC(=O)C=C1CC[C@@H]1[C@@H]2[C@@H](O)C[C@]2(C=O)[C@@H](C(=O)CO)CC[C@@H]12 gave a max response of 0.506%. With CS(C)=O the max response was 0.892%. With Oc1ccc(Nc2ccccc2)cc1 the max response was -0.779%. For CCCCCCCCCC(C)=O, the max response was 0.198%. For NC(=O)Cc1cccc2ccccc12, the max response was -0.179%. In the case of CC(=O)/C=C/C1C(C)=CCCC1(C)C (stereo not given), the max response is reported as -0.682%. With O=C(O)c1ccc(C(=O)O)c(C(=O)O)c1 the max response was -1.17%. Work on CCCCCCCCCc1ccccc1 yielded a max response of -0.702%. Compound C/C(=C\C(C)CC(C)CC(C)C)C1CC(=O)OC1=O (stereo not given) has a max response of -0.902%. CCCCCCCC/C=C\CCCCCCCCO gave a max response of 8.71%. In the case of CCOCCOCCOC(C)=O, the max response is reported as 0.0175%. Compound CC(C)c1ccc(C(C)C)cc1 has a max response of -2.48%. With CCCC/C=C\CCCCCCCCO the max response was 2.88%. In the case of C=C(C)C(=O)OCCC[Si](OC)(OC)OC, the max response is reported as -1.45%. Brc1ccc(Br)c(Br)c1 gave a max response of -4.16%. Clc1nc(Cl)c(Cl)c(Cl)c1Cl showed a max response of -3.38%. For COCCOCCOCCO, the max response was 0.508%. CCCCC(CC)COC(=O)c1ccc(C(=O)OCC(CC)CCCC)cc1 (stereo not given) showed a max response of -1.72%. With CCCCCCCCCCCCCO the max response was 1.19%. FC(F)(F)c1ccc(Cl)c(Cl)c1 showed a max response of 0.167%. Work on C=CCCCCCCCCCCCC yielded a max response of -1.61%. Nc1c(N=Nc2ccc(S(=O)(=O)CCOS(=O)(=O)O)cc2)c(S(=O)(=O)O)cc2cc(S(=O)(=O)O)c(N=Nc3ccc(S(=O)(=O)CCOS(=O)(=O)O)cc3)c(O)c12 showed a max response of -8.75%. In the case of CCCCCCCCCCCO, the max response is reported as 1.65%. With CCCCCCCCCCCCCC(=O)OC the max response was 0.157%. In the case of CCC(O)OCCCOC (stereo not given), the max response is reported as -1.52%. Nc1ccc(Nc2ccccc2)cc1 showed a max response of -0.422%. With Nc1cc(Cl)nc(C(=O)O)c1Cl the max response was -2.9%. In the case of C=Cc1ccccc1Br, the max response is reported as 0.716%. CCSC(=O)N(CC(C)C)CC(C)C showed a max response of -0.436%. For CCCCCCCCCCCCc1ccccc1, the max response was -0.756%. With Cc1ccc2c(c1)C(=O)OC2=O the max response was -2.31%. For C1CCC2(CCCCO2)OC1, the max response was 0.092%. For CS(=O)(=O)c1ccc(Cl)cc1, the max response was -0.188%. Compound CCCCCCc1ccc(N)cc1 has a max response of 0.597%. CCOC(=O)C(C)Oc1ccc(Oc2nc3ccc(Cl)cc3o2)cc1 (stereo not given) gave a max response of 26%. Compound CC/C(=C(\c1ccc(O)cc1)c1ccc(OCCN(C)C)cc1)c1ccccc1 has a max response of -2.87%. In the case of CCCCCCCCCCCCN, the max response is reported as -0.939%. Compound CC[C@H](C)C1O[C@]2(C=C[C@@H]1C)C[C@@H]1C[C@@H](C/C=C(\C)[C@@H](O[C@H]3C[C@H](OC)[C@@H](O[C@H]4C[C@H](OC)[C@H](NC(C)=O)[C@H](C)O4)[C@H](C)O3)[C@@H](C)/C=C/C=C3\CO[C@@H]4[C@H](O)C(C)=C[C@@H](C(=O)O1)[C@]34O)O2 (stereo not given in full) has a max response of 6.61%. COC(=O)c1ccc(C(=O)OC)cc1 was tested, and the max response was -0.437%.
